Screens (PubChem)
NPSR antag: antagonists of human neuropeptide S receptor cAMP signaling. Q6W5P4. CHO-NPSR cells, cAMP TR-FRET, antagonist mode. Potency, µM (highest dose often 38.3 µM), for the others: at the top dose activity change, negative = inhibition, hits mostly inhibitors. 220,000 compounds, 1% hits; also: nearly all actives have a fitted effect of over 50% in size
HPGD inh: blocks human HPGD enzyme activity; P15428; purified HPGD, NADH fluorescence kinetic, PGE2 substrate; Potency, µM, for inactives: at the top dose activity change, negative = inhibition, hits mostly inhibitors; 150,000 compounds, 4.3% hits; AID 894; active = well fitted inhibition curve with a large enough effect, not every such curve was filed as active; inconclusive = small, poorly fitted or top-dose-only effect, or another doubt; inactive = no such curve, though single readings can be large or run the other way
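NADH formation kinetics: reaction with 30 uM PGE2 and 1 mM NAD+ (final), 20 nM enzyme, Tris-HCl pH 8 with Tween 20, after 15 min compound preincubation at room temperature. Fluorescence change, last versus first of five reads.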
ALDH1A1 inh: blocks purified human ALDH1A1 activity. 220,000 compounds, 7.3% hits. P00352. Purified ALDH1A1, NADH fluorescence, propionaldehyde substrate. Potency, µM (top dose mostly 75.3 µM), inactives show at the highest dose activity, negative = inhibition, usual class: inhibitors; active = well fitted inhibition curve with a large enough effect, not every such curve was filed as active; inconclusive = small, poorly fitted or top-dose-only effect, or another doubt; inactive = no such curve, though single readings can be large or run the other way;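 also: plate controls were no enzyme wells and a reference inhibitor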
Target sequence (P00352 whole entry, looked up): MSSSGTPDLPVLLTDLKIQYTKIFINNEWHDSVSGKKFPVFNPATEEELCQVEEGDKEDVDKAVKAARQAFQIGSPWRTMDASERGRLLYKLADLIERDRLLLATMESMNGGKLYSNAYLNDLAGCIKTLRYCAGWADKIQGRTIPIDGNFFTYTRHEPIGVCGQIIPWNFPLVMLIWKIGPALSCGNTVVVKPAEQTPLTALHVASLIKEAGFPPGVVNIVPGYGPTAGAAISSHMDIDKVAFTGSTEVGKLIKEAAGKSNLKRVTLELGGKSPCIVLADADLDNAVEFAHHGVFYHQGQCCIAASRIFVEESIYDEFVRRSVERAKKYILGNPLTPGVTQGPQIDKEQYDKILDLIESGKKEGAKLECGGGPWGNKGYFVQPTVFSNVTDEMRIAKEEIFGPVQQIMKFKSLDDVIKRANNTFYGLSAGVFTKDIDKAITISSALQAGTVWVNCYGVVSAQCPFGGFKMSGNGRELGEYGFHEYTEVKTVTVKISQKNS
Tau FP inhib: inhibitors of human tau fibril formation. P10636. K18 P301L tau heparin fibrillization, Alexa594 FP, 6 h. Potency, µM (titrated, usually from 57.7 µM), for inactives: top-dose activity, negative = inhibition, usual class: inhibitors. 280,000 compounds, 0.39% hits. AID 1468; also: nearly all actives have a fitted effect of over 55% in size
Target sequence (P10636 561-689 P618L limits assumed): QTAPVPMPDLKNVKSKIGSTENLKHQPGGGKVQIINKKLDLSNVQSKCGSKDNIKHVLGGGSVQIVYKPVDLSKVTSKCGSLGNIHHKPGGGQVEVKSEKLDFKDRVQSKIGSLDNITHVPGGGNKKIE
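Human tau K18 […] P301L fragment, 15 uM unlabeled plus 0.24 uM Alexa 594-labeled tau (final), with compound and 20 uM heparin in 100 mM sodium acetate pH 7; 6 hr at 37 C, then Alexa 594 FP read.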
Tau fluor cs: counter-screen for tau fibril formation inhibitors. tau K18 P301L Alexa594 fluorescence, heparin fibrillization. 280,000 compounds, 0.93% hits. Potency, µM (doses to about 57.7 µM), for inactives: at the highest dose activity change, negative = decrease; also: nearly all actives have a fitted effect of over 55% in size
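Human tau K18 P301L (15 uM unlabeled, 0.24 uM Alexa 594-labeled) in 100 mM sodium acetate pH 7 with 20 uM heparin, 6 hr at 37 C. ThT 30 uM added, 1 hr ambient; Alexa 594 FP and total fluorescence read at 555/632 nm.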
Tau ThT inhib: inhibitors of human tau fibril formation, thioflavin T binding. 270,000 compounds, 2.1% hits. recombinant tau K18 P301L (four-repeat tau fragment), heparin-induced fibrillization, ThT fluorescence. P10636. Potency, µM (series often up to 57.4 µM), without a hit: at the highest dose activity, negative = inhibition, actives largely listed as inhibitors. AID 1460; also: nearly all actives have a fitted effect of over 55% in size
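Aggregation was driven by heparin (20 uM final) acting on recombinant tau […] bearing P301L in 100 mM sodium acetate pH 7; fibrils were detected with Thioflavin T.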
* = called active by the depositor; ? = inconclusive; nt = no result shown; [ ] = dose if it differs, or a comment. A selection: hits, their analogues and other compounds. The true share with any hit is near 9.5%. Unless noted, calls follow the shape of the dose curve; as a rule, active = well fitted curve in the direction sought with a large enough effect; inconclusive = small, poorly fitted or top-dose-only effect, or another doubt; inactive = no such curve, though single readings can be large; an effect the other way counts as inactive or inconclusive. Unless noted, % is scaled to controls: 0 for no effect and ±100 for the full control effect; potency is read from the fitted curve at half-maximal effect.

SMILES | NPSR antag | HPGD inh | ALDH1A1 inh | Tau FP inhib | Tau fluor cs | Tau ThT inhib
CCCCNC(=O)CCNS(=O)(=O)c1ccc(C)cc1 | 6%[46.1 µM] | -1% | -8% | -3% | -8% | -11%
CCc1cccc(CC)c1NC(=O)CSc1nc2ccc(N3C(=O)C4C(C3=O)[C@H]3C=C[C@@H]4C3)cc2s1 (stereo partly specified) | -4% | 20µM* | 18µM* | 9% | -7% | -10%
O=C(CSc1ncn[nH]1)c1ccc2c(c1)OCCO2 | -7%[46.1 µM] | -12% | ? | 9% | 15% | 3%
O=C(CSc1nnc(-c2ccc(F)cc2)o1)N1CCCc2ccccc21 | nt | nt | nt | 1% | -16% | -14%
Cc1ccccc1C(=O)Nc1sc2c(c1C(=O)N1CCCCC1)CCC(C(C)(C)C)C2 (stereo unspecified) | nt | nt | nt | -17% | -27% | ?
Cc1[nH]c(=S)sc1Cc1ccc(F)cc1 | 7% | 16µM* | ? | ? | -19% | ?
CCN(CC)c1ccc(CN(C(=O)c2cc(=O)c3ccccc3o2)C2CCS(=O)(=O)C2)cc1 (stereo unspecified) | nt | nt | nt | -1% | -23% | -12%
O=c1c2ccccc2nc2n1CC/C2=C/N1CCN(c2cccc(C(F)(F)F)c2)CC1 | -10%[46.1 µM] | nt | 4µM* | -14% | ? | ?
CN1CC2([N+](=O)[O-])CC=C(Oc3ccccc3)C([N+](=O)[O-])(C1)C2 (stereo unspecified) | -30%[46.1 µM] | -14% | 2.8µM* | 1% | -10% | 1%
Cn1nc(-c2ccc(Cl)cc2)nc2c(=O)n(C)c(=O)nc1-2 | 1µM* | ? | ? | ? | -16% | 8.9µM*
Cc1ccc(S(=O)(=O)Nc2cccc(N(C)S(C)(=O)=O)c2)cc1[N+](=O)[O-] | 7% | nt | 16µM* | 9% | 4% | 4%
CCCC(=Nc1ccc(N)cc1)C1=C(O)C(C(=O)OC)C(C)(C)CC1=O (stereo unspecified) | -9%[46.1 µM] | -10% | ? | 14µM* | 7.1µM*[quencher] | 7.9µM*
N[C@H]1[C@@H](C(=O)O)[C@H]2C=C[C@H]1C2 | nt | 2% | 0.5µM* | nt | nt | nt
Cn1cc(S(=O)(=O)N2CCc3ccccc32)cc1C(=O)Nc1ccc(C(F)(F)F)cc1 | nt | nt | nt | 7% | ? | -7%
O=[N+]([O-])c1cccnc1N1CCCCC1 | -3%[46.1 µM] | -9% | -3% | -5% | 6% | -3%
Cn1c(N)c(C(=O)COC(=O)CNS(=O)(=O)c2ccc(Cl)c(Cl)c2)c(=O)n(C)c1=O | 11% | -15% | -2% | -7% | 1% | 0%
CC1(CCc2ccccc2)NC(=S)N(c2ccccc2)N1 (stereo unspecified) | -5% | 40µM* | 14% | 3% | -3% | -3%
CCOc1ccc(/C=C2\SC(=S)N(N3C(=O)C4CC4C3=O)C2=O)cc1 (stereo unspecified) | -11% | nt | ? | 2% | -13% | ?
Cc1cccc(OCC(=O)NC(=S)Nc2ccc(S(=O)(=O)NC3CCCCC3)cc2)c1 | -16%[46.1 µM] | ? | 16µM* | -5% | -25% | -3%
COC(=O)c1cc(C(=O)c2ccc(Cl)cc2)n2c(=O)/c(=C\N(C)C)sc12 | -44% | nt | 0.25µM* | 2% | -22% | ?
CCCSC1=C(C#N)C(c2ccc(Cl)cc2Cl)CC(=O)N1 (stereo unspecified) | -7%[46.1 µM] | 32µM* | 20µM* | 2% | -25% | -18%
CC1=CC(=O)N(c2ccc(C)cc2)C1c1ccc(Cl)cc1 (stereo unspecified) | -13% | 22µM* | -2% | 8% | -1% | 4%
CN1CCN(c2ncnc3ccc(-c4cccc(C#N)c4)cc23)CC1 | nt | nt | 10µM* | nt | nt | nt
COc1cc(NC(=O)Cn2nc(Cc3cccnc3)c3ccccc3c2=O)cc(OC)c1OC | -3%[46.1 µM] | -7% | 9% | 3% | -7% | 0%
CCOC(=O)c1c(C)n(-c2ccc(C)cc2)c2c(CC(C)=O)c(Br)c(OC)c(O)c12 | 10µM* | -4% | 7% | 0% | 0% | -10%
SMILES | NPSR antag | HPGD inh | ALDH1A1 inh | Tau FP inhib | Tau fluor cs | Tau ThT inhib
Cc1cccc(S(=O)(=O)c2cn(Cc3ccccc3)c3cc(N4CCC(C)CC4)c(F)cc3c2=O)c1 | nt | nt | nt | 1% | 6% | -3%
COc1ccc(/C=C2\NC(=S)N(CC3CCCO3)C2=O)c(OC)c1C (stereo unspecified) | 16%[46.1 µM] | -17% | 0.45µM* | 10% | ? | ?
COc1cccc(C(O)c2cnc(C(C)C)n2C)c1 (stereo unspecified) | 14% | nt | nt | 4% | -7% | -5%
CS(=O)(=O)N1CCC2(CC1)CN(C(=O)Nc1ccccc1)C2 | nt | -7% | 6% | nt | nt | nt
Clc1ccc(-c2noc(-c3cccnc3NCc3ccco3)n2)cc1 | nt | nt | nt | ? | -3% | -3%
CCC(=O)N(Cc1ccc(S(N)(=O)=O)cc1)C1CC(=O)N(c2ccc(OC)cc2)C1=O (stereo unspecified) | -1%[46.1 µM] | -10% | ? | 11% | -10% | -17%
C=C1CCC(=O)C(C)CCC2C1CC2(C)C (stereo unspecified) | nt | -11% | -6% | -15% | -5% | 1%
Fc1ccc(NC(=S)Nc2cccc3cnccc23)cc1 | -9% | nt | 7.9µM* | ? | ? | 7.9µM*
COc1cc(OC)c(C2C=C(c3ccc(C)cc3)Nc3c(C(=O)Nc4ccccc4)cnn32)cc1OC (stereo unspecified) | nt | nt | nt | 9% | 18µM*[quencher] | -13%
COc1ccccc1Oc1ccc2c(c1)C(=O)N(CC1CCCO1)C2=O (stereo unspecified) | 6% | nt | ? | -9% | -13% | -6%
Cn1ccc(C(=O)Nc2ccc(Br)cc2Br)n1 | 11% | ? | -5% | 2% | 8% | 9%
COc1ccc(C(=O)Cc2cc(OC)c(OC)cc2C(=O)c2ccccc2F)cc1OC | -34% | nt | -8% | 0% | -14% | -18%
COc1cc2c(cc1OC)C(COc1ccc3c(C)cc(=O)oc3c1)N(C(=O)Cc1ccccc1)CC2 (stereo unspecified) | nt | nt | nt | -1% | -16% | -14%
O=C(NCC(=O)N(c1ccc(F)cc1)C(C(=O)NCC1CCCO1)c1ccccc1)c1ccco1 (stereo unspecified) | -9%[46.1 µM] | -12% | 3% | -7% | 4% | 0%
COc1ccc(NC(=S)NC(=O)c2ccc(Br)o2)cc1 | -17% | nt | 11µM* | 1% | -12% | -5%
c1ccc(CN2CCC3(CC2)SSC2(CCN(Cc4ccccc4)CC2)SS3)cc1 | nt | -4% | -7%[13.5 µM] | nt | nt | nt
CCC(CC)C(=O)Nc1cccc(C(=O)Nc2ccc3c(c2)OCO3)c1 | -3%[46.1 µM] | -12% | 13µM* | 5% | -21% | -12%
O=C(N=Nc1c(O)[nH]c2ccccc12)c1cccs1 | -35% | nt | 4% | -14% | -26% | 10µM*
